Screening results from PubChem.
Bst PK mod – alters activity of Bacillus stearothermophilus pyruvate kinase; actives 1.2% (n = 51,000); Potency, µM; purified pyruvate kinase, luminescence ATP production; ribose 5-phosphate activator present at AC10; in the data active means potency below about 11 µM; inconclusive means mostly about 12 µM to 25 µM;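 the screen sought inhibitors and activators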;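 further: scaled between full activation by ribose 5 phosphate and full inhibition by luteolin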
Luciferase inh – blocks Photinus pyralis firefly luciferase activity; purified firefly luciferase, luminescence, 8 min; actives 2.2% (n = 72,000); P08659; Potency, µM (top dose mostly 57.1 µM), inactives show top-dose activity change, negative = inhibition, actives largely listed as inhibitors; active means well fitted inhibition curve with a large enough effect; inconclusive means small, poorly fitted or top-dose-only effect; further: nearly all actives have a fitted effect of over 40% in size
Target sequence (P08659 whole entry, looked up): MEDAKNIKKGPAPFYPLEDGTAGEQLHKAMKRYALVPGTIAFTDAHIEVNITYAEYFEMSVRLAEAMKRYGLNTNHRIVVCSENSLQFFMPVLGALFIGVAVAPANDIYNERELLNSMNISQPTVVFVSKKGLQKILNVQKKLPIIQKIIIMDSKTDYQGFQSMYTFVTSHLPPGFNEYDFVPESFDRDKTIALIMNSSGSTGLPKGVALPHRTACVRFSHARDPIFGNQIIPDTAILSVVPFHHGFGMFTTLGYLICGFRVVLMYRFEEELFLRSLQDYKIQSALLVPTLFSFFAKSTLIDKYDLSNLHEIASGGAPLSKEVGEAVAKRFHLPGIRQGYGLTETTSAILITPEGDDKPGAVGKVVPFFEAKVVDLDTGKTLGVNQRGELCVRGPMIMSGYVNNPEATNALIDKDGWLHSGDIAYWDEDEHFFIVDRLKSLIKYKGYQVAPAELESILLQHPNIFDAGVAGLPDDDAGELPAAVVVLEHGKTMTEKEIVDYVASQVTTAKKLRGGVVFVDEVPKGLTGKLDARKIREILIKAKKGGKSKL
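qHTS concentration-response profiling: light output of P. pyralis luciferase with luciferin and 10 uM ATP, imidazole buffer pH 7.2. Read by luminescence after 8-min room-temperature incubation.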
Active calls of the source: *; i = inactive; ? = inconclusive; · = not tested or not shown; [ ] = remark or other dose. The list is not random: actives were taken first. Their share in the collection is about 2.5%. Unless noted, on the % scale 0 is the no-effect control and ±100 the full control effect; potency means the concentration at half of the fitted maximal effect.

SMILES	Bst PK mod	Luciferase inh
O=C(c1ccccc1)[C@H](Nc1ccc2ccccc2c1)c1ccccc1	·	-21%[11.4 µM]
COc1ccc2c(c1)sc1nc(-c3ccccc3)cn12	0.055*	0.063µM*
COc1ccc(NC(=O)Nc2nccs2)cc1	i	13µM*
COc1cccc(C(=O)Nc2ccc(N(C)C)cc2)c1OC	i	16µM*
COCCn1c(=O)c(-c2ccc(Cl)cc2)nc2cnc(N3CCNCC3)nc21	·	-1%[11.4 µM]
NC(=O)CSc1nc(N)c2c3c(sc2n1)CCCCC3	11*	13µM*
Cc1cc2c(C)nc(-c3ccccc3)nc2o1	>57	1%
COc1ccc(NC(=O)C2CCCN(S(=O)(=O)c3ccc(C)cc3)C2)cc1OC (stereo not given)	5.4*	3%
CCCCCOC(=O)c1[nH]c2c(c1C)C(=O)C(C(=O)OC)C(C)C2 (stereo not given)	>57	?
Cc1cc(C)c2c(n1)nn1c(NCCCn3ccnc3)cc(C)nc21	>57	1%
CCC(C(=O)Nc1nccs1)c1ccccc1 (stereo not given)	·	-3%
COc1ccc(COC(=O)N/N=C2/C[C@@H](O)[C@@H](O)[C@@H]3[C@@H]4C(=O)N(Cc5ccccc5)C(=O)[C@H]4CC[C@@H]23)cc1	·	0%[11.4 µM]
C[C@]12C=CC(=O)C=C1CC[C@@H]1[C@H]3C[C@@H](O)[C@](O)(C(=O)CO)[C@]3(C)C[C@H](O)[C@]12F	·	1%
CCN(CC)S(=O)(=O)c1ccc(Nc2cc(C)nc3ncnn23)cc1	>57	-2%
O=C(COc1ccc(S(=O)(=O)N2CCCC2)cc1Cl)Nc1ccc2c(c1)OCO2	>57	2%
CCn1ccc(C(=O)Oc2ccc(C(C)C)cc2)n1	i	13µM*
CCCN=Cc1sc2ccc(OCC)cc2c1O	·	16µM*
CC[C@H](C(=O)c1cccs1)C(O)(C(F)(F)F)C(F)(F)F	·	2%[11.4 µM]
COc1ccccc1C(=O)Nc1ccc(C(=O)O)cc1	>57	4%
CC(C)(O)c1cc(=O)sc2nc3ccccc3n12	i	25µM*
CN(C)C(=O)c1ccc(-c2nc(Nc3ccncc3)c3ccccc3n2)cc1	·	-10%[2.29 µM]
OCc1ccncc1.OCc1ccncc1.[Cl][Pt]([Cl])([Cl])[Cl]	·	-1%[11.4 µM]
O=C(O)CCC(=O)N1CCN(c2ccc(C(=O)c3ccc(F)cc3)cc2)CC1	>57	-3%
COc1ccccc1-c1cc(C(=O)N2CCc3ccccc3C2)no1	·	-10%
CCN(CC)c1ccc2cc(C(=O)Nc3cccnc3N3CCOCC3)c(=O)oc2c1	>57	0%
SMILES	Bst PK mod	Luciferase inh
O=C(O)c1cc(=O)[nH]c(=S)[nH]1	·	1%[11.4 µM]
O=C1[C@H]2[C@H]3[C@H](O)[C@H](O)C/C(=N/OCc4ccccc4)[C@@H]3CC[C@@H]2C(=O)N1c1cccc(Oc2ccccc2)c1	·	0%[11.4 µM]
CCN1C(=O)[C@H]2[C@H]3[C@H](O)[C@H](O)C/C(=N/O[C@@H](C)c4cc(-c5c(C)cc(C)cc5C)no4)[C@@H]3CC[C@@H]2C1=O	·	-1%[11.4 µM]
O=C1C2=CC[C@H]3C(=O)N(C[C@@H]4CCCO4)C(=O)[C@@H]3[C@@H]2[C@H](O)[C@@H]2O[C@H]12	·	-2%[11.4 µM]
Cc1cc(C(=O)Nc2sc(C)c(-c3ccc(F)cc3)c2C(N)=O)no1	>57	7.9µM*
Cc1nc(Nc2nc(-c3ccccc3)cc(=O)[nH]2)nc2ccccc12	5.1*	10µM*
C[C@@H]1/C=C\CC(=O)OC[C@H](C)C(=O)N2CCC[C@@H]2C(=O)OC1	·	0%[11.4 µM]
Cc1cc(=O)n2[nH]c(-c3ccc(F)cc3)cc2n1	i	?
CCn1c(SCC(=O)O)nnc1-c1cc2c(C)nn(-c3ccccc3)c2s1	i	25µM*
COCCOC(=O)c1[nH]c2c(c1C)C(=O)C(C(=O)OC)C(C)C2 (stereo not given)	·	10µM*
CC1(NC[C@@H](O)COc2cccc3[nH]ccc23)CCC(C(C)(C)NC(=O)CBr)CC1 (stereo not given in full)	·	-3%
O=C(COc1ccc(Cl)cc1Cl)Nc1ccc(Cl)cn1	·	1.3µM*
CC(CO)(CO)N=Cc1cc(I)cc(I)c1O	·	4%[11.4 µM]
CCOC(=O)c1cccc(NC(=O)C2CCCN2S(=O)(=O)c2cccc3cccnc23)c1 (stereo not given)	·	0%
O=C1C=CC(=Nc2cccc3c(N=C4C=CC(=O)O4)cccc23)O1	·	-19%[11.4 µM]
CO[C@H]1COC(=O)[C@H](C)NC(=O)C/C=C\[C@@H](C)[C@H](OC)COC(=O)[C@@H](OCc2ccccc2)/C=C\[C@@H]1C	·	-1%[11.4 µM]
c1ccc2c(-c3nc(-c4ccncc4)no3)cccc2c1	>11	-18%
COc1ccc(OC)c(CN2CCN(C(=O)c3cccc4ccccc34)CC2)c1	7.4*	3%
CN(C)c1ccc(N=Cc2ccco2)cc1	·	20µM*
O=C(CCc1nc2ccccc2[nH]1)Nc1ccccc1	>57	-2%
CN(C)c1ccccc1C(=O)c1ccccc1N(C)C	·	25µM*
Nc1nc(-c2ccc3ccccc3c2)cc(-c2cc(-c3ccc4ccccc4c3)nc(N)n2)n1	·	3%[11.4 µM]
COc1cc(NC(=O)c2cc3sccc3n2C)cc(OC)c1	4*	13µM*
Cn1c(C(=O)NCc2ccc3c(c2)OCO3)cc2sccc21	>57	-1%
O=c1c2ccccc2oc2cc(O)c([C@@H]3COC[C@@H](CO)[C@@H](O)[C@@H](O)[C@H]3O)c(O)c12	·	1%[11.4 µM]
SMILES	Bst PK mod	Luciferase inh
O=C(NCCN1CCOCC1)c1cc(-c2ccc(O)cc2)on1	·	1%
N[C@@H](CC1=CS(=O)(=O)c2ccc(Cl)cc21)C(=O)O	·	3%[11.4 µM]
Nn1c(Nc2ccccc2)nc2ccccc2c1=O	·	0%
CN1CCN(c2ncc3nc(-c4ccc(Cl)cc4)c(=O)n(C)c3n2)CC1	·	-6%[11.4 µM]
CCc1cc2c(nc1CC)CCN(CC/C(C)=N/O[C@@H](C)CN1CCCc3nc(C)c(C)cc31)C2	·	0%[11.4 µM]
Cc1cccc(NC(=O)CN2C(=O)COc3ccc(Cl)cc32)c1	>57	-2%
CCOc1ccc2nc(N3CCC(C(=O)N4CCN(c5ncccn5)CC4)CC3)sc2c1	·	-19%
CCN(CC)c1ccc(NC(=O)C(C)C)cc1	>57	-1%
COc1ccc(NC(=O)CN2c3cccc4cccc(c34)S2(=O)=O)cc1	1.4*	0%
CCC(=O)Nc1ccc2c(c1)nc1n2CCSC1	>57	-7%
COc1ccccc1NC(=O)c1oc2ccc(C)cc2c1C	·	16µM*
Clc1ccc(-c2cn3c(n2)CCC3)cc1	?	13µM*
O=C(Nc1ccc2c(c1)OCO2)C1CCN(S(=O)(=O)c2cccc3cccnc23)CC1	6.7*	0%
O=C(Nc1ccc(-c2nc3ccccc3[nH]2)cc1)C1CCCO1 (stereo not given)	3.2*	2.5µM*
CCCCn1c(-c2ccccc2)nnc1-c1ccccc1	>57	0%
Fc1cccc2sc(Nc3nnc(-c4ccccc4)o3)nc12	i	13µM*
OC[C@@H](O)CNc1ncnc2ccccc12	·	1%[11.4 µM]
O=C1N/C(=C\c2ccccc2)c2ccccc21	5.6*	-5%
CN(CCC(=O)O)S(=O)(=O)c1ccccc1	·	0%[11.4 µM]
COc1ccc(C(=O)Nc2ccc(C)cn2)c(OC)c1	0.33*	0.25µM*
Cc1ccc(N2C(=O)c3ccc(N)cc3C2=O)cc1	·	16µM*
FC(F)(F)c1cc(CO[C@@H]2CCCN[C@H]2c2ccccc2)cc(C(F)(F)F)c1	·	-1%
CC(=O)O[C@]12CC[N@+]3(C)CCCC[C@@H]3[C-]1Nc1ccccc12	·	3%[11.4 µM]
O=c1c(O)c(-c2ccc(O)c(O)c2)oc2ccccc12	·	0%[11.4 µM]
C[N+]1(CCC[N+]2(C)C[C@H]3[C@H](C2)[C@H]2C=C[C@@H]3CC2)CCOCC1 (stereo not given in full)	·	0%[11.4 µM]
CC(C)Oc1ccc2c(=O)c(-c3ccccc3)coc2c1	i	5µM*
